{
  "source": "PubChem BioAssay (NCI)",
  "note": "This is part of a sample that, as a whole, favours compounds with a hit. Of some 83,000 tested, about 20% had one in any assay.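 Single-dose data. Exposure time 48 hours. Values below 10 considered active.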 Unmarked numbers belong to inactive results. Activity calls are given as the source filed them.",
  "data": [
    {"tested_on": "NCI-H522 lung", "assay": "NCI-60 one-dose screen, 48 h (100 = growth as untreated, 0 = no growth, -100 = all killed)", "conditions": "10 µM unless noted", "values": [
      {"smiles": "CC(C)CCC[C@@H](C)[C@H]1CC[C@H]2[C@@H](Nc3ccc(O)cc3)CCC[C@]12C", "growth": "-42.6% (active)"},
      {"smiles": "O=C(Nc1ccccc1)Nc1cccc(Oc2nnc(Cl)c3ccccc23)c1", "growth": "2% (active)"},
      {"smiles": "CCCCNC(=O)Oc1ccc2c(=O)c3sc4c(=O)c5ccccc5c(=O)c4c3c(=O)c2c1", "growth": "-69.5% (active)"},
      {"smiles": "COc1nc(N(C)O)nc(N(C)O)n1", "growth": "56.5%"},
      {"smiles": "N=c1sc(Cc2ccc(Cl)cc2)cn1CC(=O)c1ccc(F)cc1", "growth": "63.5%"},
      {"smiles": "Cc1ccc(-c2cc(-c3ccccc3C)[nH]c(=O)c2C#N)s1", "growth": "87.5%"},
      {"smiles": "O=C1/C(=C\\c2c[nH]c3ccccc23)c2ccccc2N1c1c(Cl)cccc1Cl", "growth": "-57.9% (active)"},
      {"smiles": "COc1ccc(C2C(c3nn[nH]n3)=C(N)Oc3c2ccc2ccccc32)cc1", "note": "(stereo unspecified)", "growth": "23.9%"},
      {"smiles": "CCCCCCCOc1c(OC)cc(C2CC(=O)Nc3c2c(C)nn3-c2nc3ccccc3[nH]2)cc1OC", "note": "(stereo unspecified)", "growth": "-40.7% (active)"},
      {"smiles": "Cc1c(C(=O)OC(=NC2CCCCC2)NC2CCCCC2)sc2c1c(=O)nc1c(C#N)n[nH]n12", "growth": "89.2%"},
      {"smiles": "C[n+]1cccc(CC(=O)NO)c1", "growth": "84.6%"},
      {"smiles": "c1c[nH]c(CNC2CCCCC2)c1", "growth": "109%"},
      {"smiles": "N#C/C(=C\\c1ccc(Br)cc1)n1nnc2cc(F)c(F)cc21", "growth": "19.9%"},
      {"smiles": "CC1(C)CC[C@]2(C(=O)N3CCOCC3)CC[C@]3(C)C(=CC[C@@H]4[C@@]5(C)CC[C@H](OC(=O)c6cccnc6)C(C)(C)[C@@H]5CC[C@]43C)[C@@H]2C1", "growth": "73.3%"},
      {"smiles": "O=C(c1ccccc1)c1c(/C=C/c2ccccc2)nc2ccccc2c1/C=C/c1ccc(Br)cc1", "growth": "88.2%"},
      {"smiles": "O=C(COc1ccc(/C=C2\\Oc3ccccc3C2=O)cc1)Nc1nc2c(s1)CCCC2", "growth": "-74.9% (active)"},
      {"smiles": "Cc1ccc(Cl)c(NS(=O)(=O)c2ccc(-c3cnc(C4CC4)o3)cc2)c1", "growth": "3.84% (active)"},
      {"smiles": "Cc1ccc2nc(C)c(-c3nnc(SCc4ccc(C#N)cc4)o3)n2c1", "growth": "97%"},
      {"smiles": "CC1=C(SCCC(=O)OC(C[Se]C2=C(C)C(=O)c3ccccc3C2=O)C(=O)NCCCCCC(=O)OCc2ccccc2)C(=O)c2ccccc2C1=O", "note": "(stereo unspecified)", "growth": "20.7%"},
      {"smiles": "NNC(=O)c1nc(N)n(-c2ccc(S(N)(=O)=O)cc2)n1", "growth": "80.3%"},
      {"smiles": "Cn1c(=O)c2[nH]c(NN)nc2n(C)c1=O", "growth": "99.9%"},
      {"smiles": "O=C(/C=C/c1cccc(O)c1)c1cccc(-n2cc(-c3ccc4ccccc4c3)[nH]c2=O)c1", "growth": "75.9%"},
      {"smiles": "O=C(/C=C/c1ccco1)c1ccc(Nc2nc(Nc3ccc(F)cc3)nc(Nc3ccc(Cl)cc3)n2)cc1", "growth": "76.8%"},
      {"smiles": "O=C1OC(c2nc3ccccc3s2)=C/C1=C\\c1ccc(O)cc1", "growth": "91.4%"},
      {"smiles": "COc1ccc(-c2c(N)n[nH]c2-c2ccc(Cl)cc2O)cc1OC", "growth": "84.3%"},
      {"smiles": "O=C(Nc1cccc(Cl)c1)c1cc(N=Nc2ccc([N+](=O)[O-])cc2Cl)ccc1O", "growth": "-16.5% (active)"},
      {"smiles": "CCN(CC)CCN1C(=O)c2c(c(C)c3c(oc4cc(O)ccc43)c2C)C1=O", "growth": "-37.1% (active)"},
      {"smiles": "CNC(=O)c1cc(Oc2ccc3nc(Nc4ccc(Cl)c(C(F)(F)F)c4)ccc3c2)ccn1", "growth": "22.7%"},
      {"smiles": "CCCc1cc2c(=O)c(C(=O)OC)c[nH]c2cc1N(CC)CC", "growth": "73.7%"},
      {"smiles": "COc1cc(/C=N/NC(=O)Cn2c(C(C)C)nc3ccccc32)ccc1O", "growth": "92.4%"},
      {"smiles": "COc1ccc(C(=O)COc2ccc(/C=C3\\Oc4ccccc4C3=O)cc2)cc1", "growth": "63%"},
      {"smiles": "CCN(CCNc1ccc(C)c2sc3ccccc3c(=O)c12)CC(C)(C)O", "growth": "74.2%"},
      {"smiles": "O=C(CSc1nnc(-c2ccc(NC(=O)c3cccnc3)cc2)o1)N[C@@H](Cc1ccc(O)cc1)C(=O)O", "growth": "91%"},
      {"smiles": "CN(C)c1ccc(/C=C/C(=O)c2cccc(Nc3nc(Nc4ccccc4)nc(Nc4ccccc4)n3)c2)cc1", "growth": "87.3%"},
      {"smiles": "N#C/C(=C\\c1ccc(-c2ccccc2F)o1)c1nc(-c2ccco2)cs1", "growth": "81.5%"},
      {"smiles": "Cc1ccc(C(=O)CSc2nc(-c3ccc(Br)cc3)c(C#N)c(=O)[nH]2)cc1", "growth": "90%"},
      {"smiles": "COc1ccc(-c2nc3sccn3c2-c2cc(-c3cc(OC)c(OC)c(OC)c3)on2)cc1", "growth": "87.9%"},
      {"smiles": "c1ccc(-c2nc([P+](c3ccccc3)(c3ccccc3)c3ccccc3)c(N3CCOCC3)o2)cc1", "growth": "-3.16% (active)"}
    ]},
    {"tested_on": "A549/ATCC NSCLC", "assay": "NCI-60 one-dose screen, 48 h (100 = growth as untreated, 0 = no growth, -100 = all killed)", "conditions": "10 µM unless noted", "values": [
      {"smiles": "CC(C)CCC[C@@H](C)[C@H]1CC[C@H]2[C@@H](Nc3ccc(O)cc3)CCC[C@]12C", "growth": "95.5%"},
      {"smiles": "O=C(Nc1ccccc1)Nc1cccc(Oc2nnc(Cl)c3ccccc23)c1", "growth": "11.2%"},
      {"smiles": "CCCCNC(=O)Oc1ccc2c(=O)c3sc4c(=O)c5ccccc5c(=O)c4c3c(=O)c2c1", "growth": "-61.8% (active)"},
      {"smiles": "COc1nc(N(C)O)nc(N(C)O)n1", "growth": "33.7%"},
      {"smiles": "N=c1sc(Cc2ccc(Cl)cc2)cn1CC(=O)c1ccc(F)cc1", "growth": "66.7%"},
      {"smiles": "Cc1ccc(-c2cc(-c3ccccc3C)[nH]c(=O)c2C#N)s1", "growth": "87.9%"},
      {"smiles": "O=C1/C(=C\\c2c[nH]c3ccccc23)c2ccccc2N1c1c(Cl)cccc1Cl", "growth": "0.113% (active)"},
      {"smiles": "COc1ccc(C2C(c3nn[nH]n3)=C(N)Oc3c2ccc2ccccc32)cc1", "note": "(stereo unspecified)", "growth": "72.5%"},
      {"smiles": "CCCCCCCOc1c(OC)cc(C2CC(=O)Nc3c2c(C)nn3-c2nc3ccccc3[nH]2)cc1OC", "note": "(stereo unspecified)", "growth": "1.6% (active)"},
      {"smiles": "Cc1c(C(=O)OC(=NC2CCCCC2)NC2CCCCC2)sc2c1c(=O)nc1c(C#N)n[nH]n12", "growth": "108%"},
      {"smiles": "C[n+]1cccc(CC(=O)NO)c1", "growth": "68.1%"},
      {"smiles": "c1c[nH]c(CNC2CCCCC2)c1", "growth": "103%"},
      {"smiles": "N#C/C(=C\\c1ccc(Br)cc1)n1nnc2cc(F)c(F)cc21", "growth": "41.5%"},
      {"smiles": "CC1(C)CC[C@]2(C(=O)N3CCOCC3)CC[C@]3(C)C(=CC[C@@H]4[C@@]5(C)CC[C@H](OC(=O)c6cccnc6)C(C)(C)[C@@H]5CC[C@]43C)[C@@H]2C1", "growth": "47.3%"},
      {"smiles": "O=C(c1ccccc1)c1c(/C=C/c2ccccc2)nc2ccccc2c1/C=C/c1ccc(Br)cc1", "growth": "98.1%"},
      {"smiles": "O=C(COc1ccc(/C=C2\\Oc3ccccc3C2=O)cc1)Nc1nc2c(s1)CCCC2", "growth": "73.2%"},
      {"smiles": "Cc1ccc(Cl)c(NS(=O)(=O)c2ccc(-c3cnc(C4CC4)o3)cc2)c1", "growth": "26.5%"},
      {"smiles": "Cc1ccc2nc(C)c(-c3nnc(SCc4ccc(C#N)cc4)o3)n2c1", "growth": "104%"},
      {"smiles": "CC1=C(SCCC(=O)OC(C[Se]C2=C(C)C(=O)c3ccccc3C2=O)C(=O)NCCCCCC(=O)OCc2ccccc2)C(=O)c2ccccc2C1=O", "note": "(stereo unspecified)", "growth": "22.2%"},
      {"smiles": "NNC(=O)c1nc(N)n(-c2ccc(S(N)(=O)=O)cc2)n1", "growth": "97.1%"},
      {"smiles": "Cn1c(=O)c2[nH]c(NN)nc2n(C)c1=O", "growth": "106%"},
      {"smiles": "O=C(/C=C/c1cccc(O)c1)c1cccc(-n2cc(-c3ccc4ccccc4c3)[nH]c2=O)c1", "growth": "61.8%"},
      {"smiles": "O=C(/C=C/c1ccco1)c1ccc(Nc2nc(Nc3ccc(F)cc3)nc(Nc3ccc(Cl)cc3)n2)cc1", "growth": "38.3%"},
      {"smiles": "O=C1OC(c2nc3ccccc3s2)=C/C1=C\\c1ccc(O)cc1", "growth": "109%"},
      {"smiles": "COc1ccc(-c2c(N)n[nH]c2-c2ccc(Cl)cc2O)cc1OC", "growth": "92.9%"},
      {"smiles": "O=C(Nc1cccc(Cl)c1)c1cc(N=Nc2ccc([N+](=O)[O-])cc2Cl)ccc1O", "growth": "67.8%"},
      {"smiles": "CCN(CC)CCN1C(=O)c2c(c(C)c3c(oc4cc(O)ccc43)c2C)C1=O", "growth": "-65.3% (active)"},
      {"smiles": "CNC(=O)c1cc(Oc2ccc3nc(Nc4ccc(Cl)c(C(F)(F)F)c4)ccc3c2)ccn1", "growth": "48.2%"},
      {"smiles": "CCCc1cc2c(=O)c(C(=O)OC)c[nH]c2cc1N(CC)CC", "growth": "-20% (active)"},
      {"smiles": "COc1cc(/C=N/NC(=O)Cn2c(C(C)C)nc3ccccc32)ccc1O", "growth": "105%"},
      {"smiles": "COc1ccc(C(=O)COc2ccc(/C=C3\\Oc4ccccc4C3=O)cc2)cc1", "growth": "99%"},
      {"smiles": "CCN(CCNc1ccc(C)c2sc3ccccc3c(=O)c12)CC(C)(C)O", "growth": "40.8%"},
      {"smiles": "O=C(CSc1nnc(-c2ccc(NC(=O)c3cccnc3)cc2)o1)N[C@@H](Cc1ccc(O)cc1)C(=O)O", "growth": "104%"},
      {"smiles": "CN(C)c1ccc(/C=C/C(=O)c2cccc(Nc3nc(Nc4ccccc4)nc(Nc4ccccc4)n3)c2)cc1", "growth": "85.6%"},
      {"smiles": "N#C/C(=C\\c1ccc(-c2ccccc2F)o1)c1nc(-c2ccco2)cs1", "growth": "99.1%"},
      {"smiles": "Cc1ccc(C(=O)CSc2nc(-c3ccc(Br)cc3)c(C#N)c(=O)[nH]2)cc1", "growth": "101%"},
      {"smiles": "COc1ccc(-c2nc3sccn3c2-c2cc(-c3cc(OC)c(OC)c(OC)c3)on2)cc1", "growth": "104%"},
      {"smiles": "c1ccc(-c2nc([P+](c3ccccc3)(c3ccccc3)c3ccccc3)c(N3CCOCC3)o2)cc1", "growth": "15.4%"}
    ]}
  ]
}
